The results in this text go back to PMC7826789 (International Journal of Molecular Sciences, 2021).

The test has as its system RPS6KA6.
As for `Nc1nc(-c2ccccc2F)c(-c2ccnc3ccccc23)s1` [GW560459], the Kinases covered entry was “RPS6KA6”.
The result for `Fc1ccc(-c2nn3ccccc3c2-c2ccncc2)cc1` [GW434756X] reads “RPS6KA6”.
With `Nc1nc(-c2cccc(Cl)c2)c(-c2ccc3ncccc3n2)s1` [GW780159X], the Kinases covered entry was “RPS6KA6”.
As for `C[C@@H]1CCNC(=O)c2cc3ccc(C(=O)Nc4nc5ccccc5n4CCCN(C)C)cc3n21` [BI00645435], the Kinases covered result was “RPS6KA6”.
